For 101 compounds, AC50 and activity, negative = inhibition results are on record in PubChem BioAssay AID1851 (National Center for Advancing Translational Sciences (NCATS), 2009).

A word on the AC50: it is the concentration giving half of the maximal activity seen.

“And” between values parts separate entries of the source, which are not always exact repeats. Identical values can stand only once. Among all 16,000 compounds or so, about 2,600 (16%) were called active. About 20% were inconclusive and are not listed. Calls follow the shape of the dose curve; as a rule, active = well fitted curve in the direction sought with a large enough effect; inconclusive = small, poorly fitted or top-dose-only effect, or effect the other way; inactive = no such curve, though single readings can be large or run the other way. Only a sample is shown.
% is scaled to controls: 0 for no effect and ±100 for the full control effect.

The target in the assay is Cytochrome P450 2D6 (Homo sapiens) (UniProt P10635). Nature of the assay: Cytochrome panel assay with activity outcomes. As to conditions: recombinant CYP, pro-luciferin dealkylation, luminescence, p450-cyp2d6; series mostly up to 57.1 µM.
Chain of Cytochrome P450 2D6 (Homo sapiens) (P10635 whole entry, looked up): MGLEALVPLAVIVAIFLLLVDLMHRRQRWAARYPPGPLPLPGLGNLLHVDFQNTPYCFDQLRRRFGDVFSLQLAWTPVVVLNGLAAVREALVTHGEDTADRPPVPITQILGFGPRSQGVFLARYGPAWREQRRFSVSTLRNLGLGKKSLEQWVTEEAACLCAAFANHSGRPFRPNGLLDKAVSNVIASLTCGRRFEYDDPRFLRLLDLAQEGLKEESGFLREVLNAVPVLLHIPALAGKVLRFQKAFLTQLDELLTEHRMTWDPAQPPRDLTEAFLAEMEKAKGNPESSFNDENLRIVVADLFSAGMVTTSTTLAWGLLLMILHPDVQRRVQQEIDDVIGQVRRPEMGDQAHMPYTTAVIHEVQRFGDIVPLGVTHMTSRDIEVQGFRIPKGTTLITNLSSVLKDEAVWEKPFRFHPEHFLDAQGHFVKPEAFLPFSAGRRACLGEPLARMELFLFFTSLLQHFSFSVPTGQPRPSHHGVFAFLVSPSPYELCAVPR
In the case of `COC(=O)C1=C(C)C(c2ccc(OC)cc2)NC(=S)N1` (stereo unspecified), the AC50 result was “inactive”. As for `O=C(O)c1ccc(Sc2nnnn2-c2ccccc2)c([N+](=O)[O-])c1`, the AC50 entry was “inactive”. On the same count and under the same terms, in the case of `COc1cccc(-c2ccc3ncnc(N(C)Cc4ccco4)c3c2)c1` it was 10 µM (active); in that of `CCCCCCc1c(C[C@H](N)C(=O)O)o[nH]c1=O`, “inactive”.

Consider `O=C(c1cccc(F)c1)N1CCC[C@@]2(CCN(c3cccc(-c4ccccc4)c3)C2)C1`, for which the AC50 entry was “inactive”. Regarding `COc1ccc(NC(=O)CN(C)S(=O)(=O)c2ccc(Cl)cc2)c([N+](=O)[O-])c1`, the AC50 result is “inactive”. With `COc1cccc(CNCCNC(=O)c2nonc2N)c1`, the AC50 was 3.16 µM (active). For the compound `CC1(C)S[C@@H]2[C@H](NC(=O)[C@@H](NC(=O)N3CCNC3=O)c3ccccc3)C(=O)N2[C@H]1C(=O)O`, the AC50 entry was “inactive”. The same measure, in the same setting: in the case of `CCn1c(COc2ccccc2)nnc1SCC(=O)Nc1cc(OC)ccc1OC` it was “inactive”; in that of `CCC(=O)NC(=S)Nc1ccc(S(=O)(=O)NC(C)=O)cc1`, “inactive”. Consider `CC(C)(C)CC(C)(C)c1cc(O)c(O)c(CN2CCCCC2)c1`, for which the activity, negative = inhibition was -16.1% [at 11.4 µM] (inactive). Take `N#CCCn1c(=O)c(-c2ccccc2)nc2cnc(Oc3cccc(Cl)c3)nc21`: the AC50 result is “inactive”. Same read-out and setting: in the case of `O=C(Nc1ccc2ccccc2c1)[C@@H]1C[C@H]1[C@@H](NP(=O)(c1ccccc1)c1ccccc1)c1ccccc1` it was “inactive”; in that of `C=CCNC(=O)c1ccccc1Cl`, “inactive”; in that of `Cc1ccc(C)c(-c2cc(C(=O)Nc3sc(C)c(C)c3C(N)=O)c3ccccc3n2)c1`, “inactive”. In the case of `O=C(O)c1cc(=O)c2c(Cl)cc(Cl)cc2[nH]1`, the AC50 result is “inactive”. As for `O=C1C[C@@H](O)[C@@H](O)[C@H]2[C@@H]3C(=O)N(Cc4ccccc4)C(=O)[C@@H]3CC[C@H]12`, the activity, negative = inhibition is -0.874% [at 11.4 µM] (inactive) and 9.9% [at 11.4 µM] (inactive). Consider `COc1ccc2[nH]cc(CCNc3ncnc4ccc(-c5ccccc5CN(C)C)cc34)c2c1`, for which the AC50 was 10 µM (active). Take `CN(C)/C=C/C(=O)c1ccc(Cl)cc1`: the AC50 entry is “inactive”. `S=c1c2[nH]cnc2ncn1CCSc1ncnc2nc[nH]c12`: the activity, negative = inhibition was 8.54% [at 11.4 µM] (inactive). With `CN(CCCNC(=O)C1CCN(S(=O)(=O)c2cccc3nsnc23)CC1)Cc1ccccc1`, the AC50 is 5.01 µM (active). With `O=C(O)/C=C\c1ccc(O)c(O)c1`, the AC50 result is “inactive”. Take `CC1(C)CC(O)CC(C)(C)N1CC(O)COCCOc1ccc(Br)cc1` (stereo unspecified): the AC50 was 14.1 µM (active).

In the case of `O=c1c(-c2ccccc2)nc2cnc(N3CCOCC3)nc2n1C[C@H]1CCCO1`, the AC50 entry was “inactive”. On the same count and under the same terms, in the case of `O=C(NC(N1CCCC1)C(Cl)(Cl)Cl)c1ccccc1` (stereo unspecified) it was “inactive”.

`C=CCc1cc(C=O)cc(OC)c1OCc1ccc(Cl)cc1`: the AC50 entry is “inactive”. The same measure, in the same setting: in the case of `Cc1nc2ccccn2c1/C(O)=C1\C(=O)C(=O)N(CCN2CCOCC2)C1c1cccnc1` (stereo unspecified) it was “inactive”; in that of `CC1(C)O[C@@H]2C[C@H]3[C@H]4C[C@H](F)C5=CC(=O)CC[C@]5(C)[C@@H]4[C@H](O)C[C@]3(C)[C@]2(C(=O)CO)O1`, “inactive”; in that of `Nc1nc(NCc2ccccc2)nc(Nc2cccc(F)c2)c1[N+](=O)[O-]`, “inactive”. For `O=C(/C=C/c1ccc(Cl)cc1)NCCSc1ccccc1`, the AC50 entry is “inactive”.

Take `Cc1cc(/C=N\NC(=O)c2cccs2)c(C)n1-c1ccc2ncccc2c1`: the AC50 entry is “inactive”. `COc1ccc(C(=O)N2CCC[C@@]3(CCN(Cc4ccc(C#N)cc4)C3)C2)cc1`: the AC50 result was “inactive”. As for `O=C(NCCc1ccc(Cl)cc1)C1CCN(S(=O)(=O)N2CCC3(CC2)OCCO3)CC1`, the AC50 was 14.1 µM (active). Take `COc1cccc(Cn2c(=O)c(-c3ccc(Cl)cc3)nc3cnc(OC)nc32)c1`: the AC50 result is “inactive”. Regarding `O=[N+]([O-])c1cccc2c[nH]nc12`, the AC50 result is “inactive”. For the compound `CC(=O)N(C[C@@H](C)C(=O)O)c1c(I)cc(I)c(N)c1I`, the activity, negative = inhibition is 3.85% [at 25.6 µM] (inactive).

Turning to `COCCn1c(=O)c(C)nc2cnc(N3CCN(C)CC3)nc21`, the AC50 result is “inactive”. As for `COc1ccc(C(=O)N/N=C2/C(=O)c3c(C)cc(C)cc3CC2(C)C)cc1`, the activity, negative = inhibition was -4.67% [at 11.4 µM] (inactive). Take `Cc1cccc(NC(=O)NNC(=O)c2cc(-c3ccccc3Cl)nc3ccccc23)c1`: the AC50 result is “inactive”.

As for `CCC1CC2CC(NC(C)=O)C1C2` (stereo unspecified), the AC50 entry is “inactive”. Regarding `CN1CCN(c2ncc3nc(-c4cc(F)cc(F)c4)c(=O)n(C)c3n2)CC1`, the AC50 result is “inactive”. With `N/C(=N\O)C1COc2ccccc2O1` (stereo unspecified), the AC50 result is “inactive”.

On to `CC(=O)N=c1sc(S(N)(=O)=O)nn1C`, for which the AC50 result is “inactive”. On to `c1ccc(C(c2ccccc2)N2CC[C@@]3(CCCNC3)C2)cc1`, for which the AC50 is 15.8 µM (active). As for `COc1ccc(C(=O)Nc2ccc(Cl)cc2C(=O)NCCN2CCOCC2)cc1`, the half-maximal activity concentration (AC50) is 1.26 µM (active). As to `CCc1ncc(CO)n1Cc1cccc2ccccc12`, the activity, negative = inhibition was -6.66% [at 11.4 µM] (inactive). For `CCOc1cc(C2CC(=O)c3c(ccc4ccccc34)N2)ccc1O` (stereo unspecified), the AC50 entry is “inactive”.

`CC(C)(C)N1C(=O)[C@H]2[C@H]3[C@H](O)[C@H](O)C/C(=N/NC(=O)OCc4ccccc4)[C@@H]3CC[C@@H]2C1=O`: the activity, negative = inhibition is -18.8% [at 11.4 µM] (inactive). On to `c1cnc(Nc2nc(-c3ccc4ccccc4c3)cs2)nc1`, for which the AC50 result is “inactive”. For the compound `COCCn1c(=O)c(-c2ccccc2)nc2cnc(Nc3cccc(OC)c3)nc21`, the AC50 result was “inactive”.

Regarding `CC(C)(C)c1ccc(C(=O)c2c[nH]c(C(=O)NCCCn3ccnc3)c2)cc1`, the AC50 is 5.01 µM (active). Consider `O=c1c(-c2cccs2)nc2cnc(Nc3ccccc3)nc2n1C[C@H]1CCCO1`, for which the AC50 result was “inactive”.

In the case of `COc1ccccc1-c1cncnc1N1CCN(C)CC1`, the AC50 is 25.1 µM (active). As for `COc1ccc2c(Cl)c(C(=O)NCCCn3ccnc3)sc2c1Cl`, the AC50 is 0.631 µM (active). With `CC1Cc2ccccc2N1C(=O)C1CCCCN1S(=O)(=O)c1ccccc1` (stereo unspecified), the AC50 result is “inactive”. As to `COc1ccc(NC(=O)c2ccc3c(=O)n(Cc4ccco4)c(=S)[nH]c3c2)c(OC)c1`, the AC50 entry is “inactive”. As for `Cc1cc(C)c(S(=O)(=O)N2CCN(c3ccc([N+](=O)[O-])c(NCC4CCCO4)c3)CC2)c(C)c1` (stereo unspecified), the AC50 result is “inactive”. Take `CCC(=O)Nc1ccc2c(c1)C(=O)c1ccccc1C2=O`: the AC50 is 7.08 µM (active).

With `Cn1c(CNS(=O)(=O)c2ccc(Cl)cc2)n[nH]c1=S`, the AC50 entry is “inactive”.

With `C/C(=N\N1CCN(C2c3ccccc3-c3ccccc32)CC1)c1ccncc1`, the AC50 is 0.178 µM (active). As to `Clc1ccccc1-c1cncnc1NCc1cccs1`, the AC50 was 10 µM (active).

Consider `COc1cc2c(C(=O)NCc3ccc(C)o3)cn(CC(C)C)c(=O)c2cc1OC`, for which the AC50 result was “inactive”. Same read-out and setting: in the case of `Cc1c(C)c2c(c(C)c1O)CC[C@@](C)(C(=O)O)O2` it was “inactive”; in that of `COc1ncc2nc(-c3cc(F)cc(F)c3)c(=O)n(C3CC3)c2n1`, “inactive”. For `CC(=O)OCCNC(=O)c1cccnc1`, the AC50 entry is “inactive”. Regarding `COc1cccc(/C(O)=C2/C(=O)C(=O)N(Cc3cccnc3)C2c2ccco2)c1` (stereo unspecified), the AC50 entry was “inactive”.

Turning to `CCOc1ccc(NC(=O)CCNS(=O)(=O)c2ccc3c(c2)c(=O)n(C)c(=O)n3C)cc1`, the AC50 entry is “inactive”. As for `O=S(=O)(c1cccc(-c2nnc(-c3ccc(Br)cc3)o2)c1)N1CCCCCC1`, the AC50 result is “inactive”. With `O=C(NNC(=O)c1sc2ccccc2c1Cl)Nc1ccc(Cl)cc1`, the AC50 entry is “inactive”.

Regarding `Oc1c(CN2CCOCC2)cc(-c2ccccc2)cc1CN1CCOCC1`, the AC50 is 12.6 µM (active).

Consider `COc1ccc(-n2c(=O)c(-c3ccccc3)nc3cnc(N4CCOCC4)nc32)cc1`, for which the AC50 result was “inactive”. For `COc1ccc(-c2nc3cnc(N4CCN(C)CC4)nc3n(C3CC3)c2=O)cc1`, the AC50 result is “inactive”. On to `O=S(=O)(c1ccccc1)N1CCN(c2cc(-c3ccccc3)nc3ncnn23)CC1`, for which the AC50 entry was “inactive”. For the compound `Cc1nc(NC(N)=S)sc1C(=O)Nc1ccccc1`, the AC50 result was “inactive”. Regarding `COc1ccc(CNC(=O)Nc2cccs2)cc1OC`, the AC50 result was “inactive”.

Turning to `c1cncc(-c2cc(-n3ccnc3)ncn2)c1`, the AC50 is 15.8 µM (active). On to `COc1cccc2cc3c(=O)oc4ccccc4c3nc12`, for which the AC50 result was “inactive”. Same read-out and setting: in the case of `COc1ccc2oc(-c3ccc(C)c(NC(=O)CSc4ccc(Cl)cc4)c3)nc2c1` it was 2.51 µM (active); in that of `CCOC(=O)c1c(C)nc2sc3c(=O)n(-c4ccc(C)cc4)cnc3c2c1-c1ccc(OC)cc1`, “inactive”; in that of `COc1ccccc1CNC(=O)C1CC(=O)N(C2CCCC2)C1` (stereo unspecified), “inactive”. Take `O=C(NCc1ccccc1)c1ccc(Cl)cc1[N+](=O)[O-]`: the AC50 result is “inactive”. Take `CCC(=O)[C@@]1(C)[C@H](C)C[C@@H]2[C@@H]3CCC4=CC(=O)C=C[C@@]4(C)[C@H]3[C@H](O)C[C@]21C`: the AC50 result is “inactive”.

In the case of `Cc1ccccc1-c1nccc(-n2ccnc2)n1`, the AC50 is 10 µM (active). In the case of `CC1=C(CC(=O)O)c2cc(F)ccc2/C1=C\c1ccc(S(C)=O)cc1` (stereo unspecified), the AC50 entry was “inactive”. For `COc1cc(C2C(=O)N(C3CCCC3)CC(=O)N2Cc2ccco2)ccc1OC(C)C` (stereo unspecified), the AC50 entry was “inactive”.

`CC(=O)N1CCC2(CCCN(c3ccccc3)C2)CC1`: the AC50 result is “inactive”.

As for `O=C(Nc1cccn(Cc2ccc(F)cc2)c1=O)NC1CCCCC1`, the AC50 result was “inactive”.

As for `CCOc1ccc(N2CC(C(=O)NCc3cccc(C)c3)CC2=O)cc1` (stereo unspecified), the AC50 entry was “inactive”. As for `Cc1cc(=O)[nH]c(SCC(=O)Nc2nc3c(s2)CCCC3)n1`, the AC50 entry was “inactive”. On to `COc1cccc(-c2ccc3ncnc(NCc4cccnc4)c3c2)c1`, for which the AC50 is 10 µM (active). With `COc1ccc(N2CCN(C(=N)/C(C(C)=O)=C(\C)O)CC2)cc1`, the AC50 entry is “inactive”. In the case of `COc1ncc2nc(-c3cc(F)cc(F)c3)c(=O)n(-c3ccccc3)c2n1`, the AC50 entry is “inactive”.

Turning to `CSc1ccc(NC(=O)NCCN2CCc3ccccc3C2)cc1`, the AC50 is 5.01 µM (active). With `Cc1ccc(-n2c(=O)[nH]cc(C(=O)N3CCc4ccccc43)c2=O)cc1`, the AC50 result was “inactive”. With `Cc1cccc(C)c1NC(=O)C[N+](C)(C)C`, the AC50 result was “inactive”. With `NC(=O)CNC(=O)[C@@H]1CC2(CC(c3ccc(Cl)cc3)=NO2)CN1C(=O)c1ccccc1` (stereo partly specified), the AC50 result was “inactive”. For the compound `Cc1ccc(-c2nc3ccccc3s2)cc1NC(=O)c1cc(-n2cnnc2)ccc1Cl`, the AC50 result is “inactive”. `COc1ccc(-c2nc3cnc(N4CCN(C)CC4)nc3n(C)c2=O)cc1`: the AC50 entry was “inactive”.

Take `CCN1C(=O)[C@H]2[C@H]3[C@H](O)[C@H](O)C/C(=N/OC[C@@H](O)COCc4ccco4)[C@H]3CC[C@@H]2C1=O`: the activity, negative = inhibition was -6.12% [at 11.4 µM] (inactive).

In the case of `CCOCCCNC(=O)C1CCN(S(=O)(=O)N2CC(C)CC(C)C2)CC1` (stereo unspecified), the AC50 result is “inactive”. Take `COCCn1c(=O)c(-c2cccs2)nc2cnc(N3CCNCC3)nc21`: the AC50 result is “inactive”.
